High-throughput results deposited in PubChem BioAssay by National Center for Advancing Translational Sciences (NCATS).
The list is not random: actives were taken first. Their share in the collection is about 21%.
Shiga toxin inh = inhibitors of Shiga toxin in Vero cells. Vero cells, Shiga toxin protein synthesis inhibition reporter. 290,000 tested, 9.2% active. inhibition, % at 38.7 µM; in the data active = inhibition mostly above about 28%, no sharp cut-off; inactive = mostly below about 43%
NS1 function inh = influenza NS1 inhibition; Potency, µM (titrated, usually from 46.1 µM); 270,000 tested, 0.4% active; AID 2326; also: actives are rising curves; nearly all actives have a fitted effect of over 50% in size
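A cell-based growth assay was used: compounds that relieve NS1-induced slow growth of budding yeast raise OD600. Assay medium was yeast nitrogen base with ammonium sulphate and -URA supplement, pH 6.0, with 2% galactose.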
Pf growth 48h = P. falciparum growth inhibition at 48 hours (one generation); P. falciparum luciferase growth in erythrocytes, 48 h; 310,000 tested, 5.9% active; Potency, µM (titrated, usually from 28.7 µM), hits mostly inhibitors; AID 504832; active = well fitted inhibition curve with a large enough effect; inconclusive = small, poorly fitted or top-dose-only effect, or another doubt; inactive = no such curve, though single readings can be large or run the other way
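First compound was added to culture medium, then infected red cells at 0.1% parasitemia and 2% hematocrit (final). After incubation at 37 C under 5% CO2, luciferase detection reagent was dispensed and light output recorded.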
CHX counter = counter-screen hit for Shiga toxin inhibitors, cycloheximide; cell reporter, cycloheximide protein synthesis inhibition counterscreen; max response, %; 300,000 tested, 12% active; AID 2314; in the data active = max response mostly above about 13%, no sharp cut-off; inactive = mostly below about 14%; also: read at 38.3 µM for the half of the compounds with a filed dose
SARS PLpro yeast = inhibitors of SARS-CoV papain-like protease in yeast. S. cerevisiae expressing SARS-CoV PLpro, growth rescue. Potency, µM (series often up to 32.9 µM), usual class: activators. 330,000 tested, 0.19% active. AID 485353; also: nearly all actives have a fitted effect of over 55% in size
Pf growth 96h = P. falciparum growth inhibition at 96 hour, primary screen for plastid delayed-death inhibitors. Potency, µM (doses to about 28.7 µM), usual class: inhibitors. P. falciparum luciferase reporter growth, 96 h. 320,000 tested, 6.9% active. AID 504834; active = well fitted inhibition curve with a large enough effect; inconclusive = small, poorly fitted or top-dose-only effect, or another doubt; inactive = no such curve, though single readings can be large or run the other way
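P. falciparum expressing integrated firefly luciferase grown in erythrocytes (2% hematocrit, 0.05% parasitemia final) with compounds for 96 hours at 37 C, 5% CO2. Growth inhibition read as loss of luminescence after adding luciferase detection reagent.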
Each line names hits and unclear results; the compound was inactive in the other large screens. Unless noted, calls follow the shape of the full dose curve.

COc1ccccc1CN(Cc1cc2cc(C)ccc2[nH]c1=O)Cc1nnnn1Cc1ccco1	Shiga toxin inh 53, Pf growth 48h 12µM, Pf growth 96h 3.3µM
COC1C=CO[C@@]2(C)Oc3c(C)c(O)c4c(O)c(c5c(nc6cc(C)ccn65)c4c3C2=O)NC(=O)/C(C)=C\C=CC(C)C(O)[C@@H](C)C(O)C(C)[C@@H](OC(C)=O)C1C (stereo partly drawn)	Pf growth 48h 6.7µM, Pf growth 96h 4.8µM (no result: Shiga toxin inh, NS1 function inh, CHX counter, SARS PLpro yeast)
Cc1ccc(C(=O)N/N=C2\CCCc3ccccc32)c(C)c1	Shiga toxin inh 71, CHX counter 49 (no result: NS1 function inh)
COc1ccc(-c2nnc(NC(=O)c3ccccc3[N+](=O)[O-])s2)c(OC)c1	none
Clc1ccccc1CNc1ncnc2nc[nH]c12	Pf growth 48h inconclusive, SARS PLpro yeast inconclusive, Pf growth 96h inconclusive
O=C(Nc1nc(-c2ccncc2)cs1)C1c2ccccc2Oc2ccccc21	Pf growth 48h inconclusive, Pf growth 96h inconclusive
CN(C(=O)c1nn(C)c2c1CSc1ccccc1-2)c1ccccc1Cl	Shiga toxin inh 33, CHX counter 25
Cc1cccc(C(=O)n2cnnc2N)c1	Pf growth 48h 10.4µM
O=C(NNS(=O)(=O)c1ccc(Cl)cc1)c1cnn(-c2ccccc2)c1-n1cccc1	none
CC(NC(=O)c1ccco1)c1ccc2c(c1)OCCO2 (stereo not drawn)	none (no result: Pf growth 96h)
CC(C)Sc1nnc([C@H](Cc2c[nH]c3ccccc23)NC(=O)OC(C)(C)C)o1	Pf growth 48h inconclusive (no result: Pf growth 96h)
O=C(O)c1cccc(OCCO)c1	none (no result: Shiga toxin inh, Pf growth 48h, CHX counter, SARS PLpro yeast, Pf growth 96h)
COc1ccc(OC)c(CCNC(=O)c2ccc(CS(=O)Cc3ccc(Cl)cc3)o2)c1 (stereo not drawn)	SARS PLpro yeast inconclusive, Pf growth 96h inconclusive
CCN(CC)N=Nc1ccc(S(=O)(=O)Nc2nc(C)cc(C)n2)cc1	Pf growth 96h inconclusive
CCOC(=O)c1c(-c2ccccc2)oc2ccc(OCC)cc12	none
CCCCC1(O)CC(C(F)(F)F)=NN1C(=O)COc1ccccc1 (stereo not drawn)	Pf growth 96h 0.12µM
NS(=O)(=O)c1ccc(CNC(=O)Cc2ccccc2[N+](=O)[O-])cc1	none
CSc1ccccc1NC(=O)Nc1cccc(Cl)c1Cl	CHX counter 10 (no result: Pf growth 48h)
COc1ccc(CNC(=O)C(C)N2C(=O)COc3ccc(C)cc32)c(OC)c1 (stereo not drawn)	none
COc1ccc(-c2nnc(SCC(=O)NC3CC3)o2)cc1	none (no result: Shiga toxin inh, NS1 function inh, CHX counter)
O=[N+]([O-])c1ccc(CN2CCN(c3ccc(Cl)cc3)CC2)o1	none
CC1=NN(C(=O)c2ccccc2C)C(O)(c2ccc(Cl)cc2)C1 (stereo not drawn)	Pf growth 96h 10µM
COc1ccc(C(=O)Nc2ccc(OC)c(OC)c2)cc1	Shiga toxin inh 63, CHX counter 33
CCOc1ccccc1/C=N/NC(=O)c1cccc(Cl)c1	Shiga toxin inh 57.3
O=C(c1cccn2c(=O)c3cc4ccccc4cc3nc12)N1CCN(c2ccccc2)CC1	Shiga toxin inh 34.9, Pf growth 48h inconclusive, CHX counter 22.7, Pf growth 96h inconclusive
CCOC(=O)c1cnc(SCC(C)C)nc1N	Shiga toxin inh active, CHX counter 52
Cc1ccc(-c2nc3c(c(=O)c4ccccc4n3C)c(=O)n2-c2ccc(F)cc2)cc1	Pf growth 48h 8.3µM
CC(C)C[C@H](NC(=O)c1[nH]cnc1C(=O)N[C@@H](C)C(=O)OC(C)(C)C)C(=O)OC(C)(C)C	Pf growth 48h 7.4µM, Pf growth 96h 9.3µM
Cc1ccc(S(=O)(=O)Cn2nnnc2C(CC(C)C)N2CCN(c3ccccc3)CC2)cc1 (stereo not drawn)	Pf growth 48h 7.4µM
CCc1ccccc1NC(=O)NC1CCCCC1	CHX counter 14.2, SARS PLpro yeast inconclusive, Pf growth 96h inconclusive (no result: Pf growth 48h)
COc1cc(OC)c2c(C)c(Cl)c(=O)oc2c1	Pf growth 96h 10µM
O=C(Nc1cccc(OC(F)(F)F)c1)c1ccc(Br)o1	Pf growth 48h inconclusive, CHX counter 40, Pf growth 96h inconclusive
N/C(=N\OC(=O)CC1CCCCC1)c1cccc([N+](=O)[O-])c1	Shiga toxin inh 82.8, CHX counter 35.1
O=C(Nc1ccccn1)N1CCOCC1	none (no result: Pf growth 96h)
Cc1ccccc1Cn1nc(C)c(NC(=O)c2noc3c2CCCC3)c1C	Pf growth 48h inconclusive, Pf growth 96h inconclusive
O=C(COC(=O)/C=C/c1ccccc1)NC1CCS(=O)(=O)C1 (stereo not drawn)	none (no result: Shiga toxin inh, NS1 function inh, CHX counter)
COc1ccc(CCN(C)C2CCCN(C(=O)Cn3cnnn3)C2)cc1OC (stereo not drawn)	CHX counter 12
COc1ccc(CC(=O)NCC(=O)Nc2ccccc2Br)cc1	none
COc1cccc(/C=C/C(=O)Nc2ccc3c(c2)OCCO3)c1OC	Shiga toxin inh 88, CHX counter 27 (no result: NS1 function inh)
COc1ccc(/C=C/C(=O)Nc2cccc(C(C)=O)c2)cc1	Shiga toxin inh 68, CHX counter 60, Pf growth 96h inconclusive
CC(C)c1ccc(NC2CCCN(C(=O)c3ccco3)C2)cc1 (stereo not drawn)	CHX counter 13
Cc1cc(NC(=O)CSc2ccc3nnc(-c4ccccc4)n3n2)no1	Pf growth 48h 2.6µM
Cc1cc(C)n(CC(O)COc2ccc(Cl)cc2Cl)n1 (stereo not drawn)	Shiga toxin inh 29.0, CHX counter 29.8
Cc1cc(NC(=O)CNC(=O)C2CCCCC2)no1	none
COc1cccc(C(=O)Nc2cnc(NC(=O)c3ccco3)cc2C)c1	Shiga toxin inh 46.6, CHX counter 16.2, Pf growth 96h 5.22µM
Cc1ccc(Cn2c(O)c(N=NC(=S)Nc3ccccc3F)c3cc(S(=O)(=O)N4CCOCC4)ccc32)cc1	Pf growth 48h 3.3µM (no result: NS1 function inh)
CCCc1cc(C(=O)Nc2cc(C)on2)no1	CHX counter 13 (no result: Pf growth 48h)
O=C(/C=C/c1ccc2c(c1)OCO2)Nc1ccc(Cl)cn1	Shiga toxin inh 78, CHX counter 34 (no result: NS1 function inh)
COc1ccccc1CNC(=O)c1cccc2c1C(=O)N(Cc1cccnc1)C2	Pf growth 48h inconclusive (no result: NS1 function inh)
CC(C)(C)NC(=O)NC(=O)C[n+]1ccc(Cc2ccc([N+](=O)[O-])cc2)cc1	Pf growth 48h 9.28µM, Pf growth 96h inconclusive
COc1cccc(NC(=O)C(=O)c2cn(CC(=O)N3CCCC3)c3ccccc23)c1	Shiga toxin inh 29, CHX counter 17, Pf growth 96h 10µM
COc1ccc(NC(=O)NS(=O)(=O)c2ccc(C)cc2)cn1	none
CCCCn1c(O)c(/C(C)=N/NC(=O)Nc2ccccc2)c(=O)[nH]c1=O	Shiga toxin inh 39, CHX counter 31
CCCS(=O)(=O)n1nc(-c2ccc(OC)cc2)cc1N	Pf growth 96h 10µM (no result: Pf growth 48h)
C=CCOc1ccc(/C=C/C(=O)OCC(=O)N(C)CC(=O)Nc2ccccc2Cl)cc1	none (no result: Shiga toxin inh, NS1 function inh, CHX counter)
COc1ccc(N2CCN(c3oc(COc4ccc(Cl)cc4Cl)nc3C#N)CC2)cc1	NS1 function inh inconclusive
CSC(=S)N/N=C/c1ccc(N(C)C)cc1	Shiga toxin inh 68.2, CHX counter 42.5, Pf growth 96h inconclusive (no result: NS1 function inh)
Cc1c(N=C2NN=C(c3ccc(Cl)cc3)CS2)c(=O)n(-c2ccccc2)n1C	Pf growth 48h inconclusive, Pf growth 96h inconclusive (no result: NS1 function inh)
Cc1nn(-c2ccccc2)c(C)c1C(=O)OCC(=O)NC12CC3CC(CC(C3)C1)C2	Pf growth 48h inconclusive, Pf growth 96h 10µM
